The values that follow come from PubChem BioAssay (NCI).

Values joined by “and” are separate entries in the source; they are usually repeats but may differ in a detail not shown here. Equal entries are not always repeated. About 83,000 compounds went through this panel and 20% of them were active in at least one assay; those are over-represented in the sample as a whole.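 Activity criterion: percent growth below 10, measured after cells in 96-well plates were exposed to a single compound concentration for 48 hours.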 Active and inactive are the calls of the source.

Test systems include HOP-92 NSCLC; K-562 leukemia; MALME-3M melanoma; RXF 393 renal; UACC-257 melanoma; SK-MEL-28 melanoma; SK-MEL-2 melanoma; SN12C renal; TK-10 renal; CAKI-1 renal; A498 renal; OVCAR-3 ovarian; BT-549 breast; HCC-2998 colon; RPMI-8226 leukemia; MDA-MB-435 melanoma.
Assay in all cases: NCI-60 one-dose screen, 48 h (100 = growth as untreated, 0 = no growth, -100 = all killed)
Common to all, as to settings: 10 µM

`CC1=C2C(=O)[C@](C)(CO)C=C2C(=O)[C@](C)(O)C12CC2`: the growth in the test on HOP-92 NSCLC was -6.97% (active); with K-562 leukemia, 16.5% (inactive); in the test on MALME-3M melanoma, -24.5% (active); in the test with RXF 393 renal, -82.9% (active); with UACC-257 melanoma, 25.3% (inactive); with SK-MEL-28 melanoma it was 17.9% (inactive). Further, the growth was -35.6% (active) with SK-MEL-2 melanoma; 40.2% (inactive) with SN12C renal; -6.25% (active) with TK-10 renal; 45.8% (inactive) in the test on CAKI-1 renal; -35.9% (active) in the test with A498 renal; 4.36% (active) with OVCAR-3 ovarian. Besides, the growth was 8.15% (active) in the test on BT-549 breast and -2.5% (active) in the test on HCC-2998 colon.

Take `CC1=C(CCC=NNC(N)=O)C2=C(C)C3(CC3)[C@@](C)(O)C(=O)C2=C1`: the growth is 54.7% (inactive) with K-562 leukemia; -71.1% (active) with MALME-3M melanoma; -93.6% (active) in the test on RXF 393 renal; -62.1% (active) in the test on UACC-257 melanoma; -48.8% (active) with SK-MEL-28 melanoma; 1.73% (active) in the test with SN12C renal. Besides, the growth in the test on TK-10 renal is -9.84% (active); with CAKI-1 renal, 0.975% (active); with RPMI-8226 leukemia, 59.8% (inactive); in the test on BT-549 breast, -93.5% (active); in the test with MDA-MB-435 melanoma, -27.9% (active); in the test on HCC-2998 colon, -73.2% (active).

As for `C/C=C/CC(C)C(O)[C@H](NC(=O)[C@@H]1CCCN1C(=O)C(C)(C)NC(=O)CCCCCCCCC)C(=O)NC(C)(C)C(=O)N[C@@H](CCC(N)=O)C(=O)N[C@H](CCC(N)=O)C(=O)NC(C)(C)C(=O)NC(C)(C)C(=O)N[C@@H](CCC(N)=O)C(=O)N[C@H](CC(C)C)C(=O)N[C@H](CO)CC(C)C` (some centres not stated), the growth with HOP-92 NSCLC was -16.5% (active) and -24.9% (active); in the test on K-562 leukemia it was -50.1% (active) and 18% (inactive); in the test with MALME-3M melanoma, -41.5% (active) and -92.4% (active); in the test on RXF 393 renal, -54.3% (active) and -73.3% (active); with UACC-257 melanoma, -71.9% (active) and -73.2% (active); in the test with SK-MEL-28 melanoma it was -84.9% (active) and -100% (active). Besides, the growth in the test on SK-MEL-2 melanoma was -48.1% (active) and -31.4% (active); with SN12C renal, 2.83% (active) and -20.9% (active); in the test on TK-10 renal, 25.8% (inactive) and -4.38% (active); with CAKI-1 renal it was 17.6% (inactive) and 1.1% (active); in the test with A498 renal, -48.1% (active) and -26.1% (active); in the test with RPMI-8226 leukemia, -13.2% (active) and -31.7% (active). Further, the growth in the test on OVCAR-3 ovarian was -18.7% (active); in the test with BT-549 breast it was -77.4% (active) and -78.3% (active); in the test on MDA-MB-435 melanoma, -52.8% (active) and -87.1% (active); in the test on HCC-2998 colon, -36.1% (active) and -5.11% (active).

On to `C[C@@H]1CCC/C=C/[C@H]2C[C@@H](O)C[C@@H]2[C@@H](O)/C=C/C(=O)O1`, for which the growth with HOP-92 NSCLC is -4.99% (active); with K-562 leukemia, 15% (inactive); with MALME-3M melanoma it was -7.08% (active); with RXF 393 renal, -8.61% (active); with SK-MEL-28 melanoma, 18.3% (inactive); in the test on SK-MEL-2 melanoma, -38.9% (active). The growth is 11.4% (inactive) with SN12C renal; -45% (active) in the test with TK-10 renal; -14.7% (active) in the test on A498 renal; -1.65% (active) in the test on RPMI-8226 leukemia; -1.9% (active) in the test on OVCAR-3 ovarian; 6.57% (active) in the test on BT-549 breast. Moreover, the growth was 17.5% (inactive) in the test on MDA-MB-435 melanoma and 21.1% (inactive) with HCC-2998 colon.

Regarding `CC1=C2C(=C[C@@](C)(COC(=O)c3ccc(S(=O)(=O)F)cc3)[C@@H]2OC(=O)c2ccc(S(=O)(=O)F)cc2)C(=O)[C@](C)(O)C12CC2`, the growth was -17.1% (active) in the test on HOP-92 NSCLC; 23.8% (inactive) in the test with K-562 leukemia; -57.3% (active) in the test on MALME-3M melanoma; 60% (inactive) in the test on UACC-257 melanoma; 7.54% (active) with SK-MEL-28 melanoma; 21% (inactive) in the test on SN12C renal. Also, the growth was -3.99% (active) in the test on TK-10 renal; -2.73% (active) with CAKI-1 renal; 67% (inactive) in the test on RPMI-8226 leukemia; -90.2% (active) in the test with BT-549 breast; 3.18% (active) in the test with MDA-MB-435 melanoma; -60% (active) in the test with HCC-2998 colon.

`COC1[C@@H]2C[C@H]3C(C)(C)O[C@@](C/C=C(/C)C(=O)O)(C2=O)[C@]32Oc3c(CC=C(C)C)c4c(c(O)c3C(=O)[C@H]12)C=CC(C)(C)O4` (some centres not stated): the growth in the test with HOP-92 NSCLC was -36.4% (active); with K-562 leukemia, 2.55% (active); with MALME-3M melanoma, -90.2% (active); in the test on RXF 393 renal it was -81.1% (active); in the test on UACC-257 melanoma it was -48.2% (active); with SK-MEL-28 melanoma, -61.4% (active). The growth with SK-MEL-2 melanoma was -65.5% (active); in the test on SN12C renal it was -16.7% (active); in the test with A498 renal, -67.8% (active); in the test on RPMI-8226 leukemia it was -17% (active); in the test on OVCAR-3 ovarian, -90.6% (active); with BT-549 breast, -3.07% (active). Besides, the growth with MDA-MB-435 melanoma was -58.2% (active); with HCC-2998 colon, -81.9% (active).

For `COc1cccc2c1cc([N+](=O)[O-])c1c(C(=O)O)cc3c(c12)OCO3`, the growth in the test with HOP-92 NSCLC was 95.3% (inactive); in the test on K-562 leukemia it was 97.6% (inactive); in the test with MALME-3M melanoma, 95.9% (inactive); with RXF 393 renal, 104% (inactive); with SK-MEL-28 melanoma, 112% (inactive); with SK-MEL-2 melanoma it was 108% (inactive). Besides, the growth is 113% (inactive) in the test on SN12C renal; 100% (inactive) in the test on TK-10 renal; 87.1% (inactive) with CAKI-1 renal; 114% (inactive) in the test on A498 renal; 97.7% (inactive) in the test with RPMI-8226 leukemia; 126% (inactive) in the test with OVCAR-3 ovarian. Besides, the growth was 120% (inactive) in the test on BT-549 breast, 107% (inactive) in the test on MDA-MB-435 melanoma and 91.3% (inactive) in the test on HCC-2998 colon.
